Measured values taken from PubChem BioAssay (NCI).
About 83,000 compounds went through this panel and 20% of them were active in at least one assay; those are over-represented in the sample as a whole.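 Single-dose data. Exposure time 48 hours. Values below 10 considered active.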 Activity calls are given as the source filed them.

System: HT29 colon
Assay: NCI-60 one-dose screen, 48 h (100 = growth as untreated, 0 = no growth, -100 = all killed)
Settings: 10 µM unless noted

Row | Compound | growth
1 | OCCCCc1nccc2c1[nH]c1ccccc12 | 94.6% (inactive)
2 | CCCn1nc(-c2ccccc2)c2c(-c3ccccc3)onc2c1=O | 43.1% (inactive)
3 | Cc1cc(N(CCCNc2ccnc3cc(Cl)ccc23)Cc2ccccn2)nc(N2CCCC2)n1 | 44% (inactive)
4 | C=C(C)[C@@H]1CC[C@]2(CN)CC[C@]3(C)[C@H](CC[C@@H]4[C@@]5(C)CCC(N)[C@@](C)(CO)[C@@H]5CC[C@]43C)[C@@H]12 (some centres undefined) | -60.6% (active)
5 | COc1ccc(-n2ncn(CCCCCCn3cnn(-c4ccc(OC)cc4)c3=O)c2=O)cc1 | 101% (inactive)
6 | O=C(NC1CCOCC1)c1ccc2c(c1)CN(c1ncc(Cc3cccc(-n4cccn4)c3)s1)CC2 | 72.8% (inactive)
7 | C=C(CNCCc1ccc(O)cc1)[C@@H]1CC[C@]2(COC3CCCCO3)CC[C@]3(C)[C@H](CC[C@@H]4[C@@]5(C)CCC(NCCO)C(C)(C)[C@@H]5CC[C@]43C)[C@@H]12 (some centres undefined) | -90.3% (active)
8 | Cc1c(C(=O)O[C@H]2[C@@H]3[C@H](C)CC[C@H]3[C@]3(C)O[C@@]2(C2CCCCC2)C[C@H]3OC(=O)CO)ccc2ccccc12 | -4.24% (active)
9 | COc1ccc(Oc2nc(Nc3ccc(N4CCCCC4)nc3)ncc2NC(=O)c2cc(OC)cc(OC)c2)cc1 | 13.8% (inactive)
10 | O=C(Oc1ccc[nH]c1=O)c1cc([N+](=O)[O-])cc([N+](=O)[O-])c1 | 112% (inactive)
11 | Cc1cc(N2CCCCC2)nc(N(CCNc2ccnc3cc(Cl)ccc23)Cc2ccccn2)n1 | 13.1% (inactive)
12 | CCCCOc1ccc(NC(=O)n2nc(N=NN(C)C)c3ccc(Cl)cc32)cc1 | 98.1% (inactive)
13 | O=C1NN(C(=O)c2ccc(O)cc2)C(c2ccccc2)=N/C1=C\c1cn(-c2ccccc2)nc1-c1ccccc1 | 95.1% (inactive)
14 | COC(=O)/C(=C\c1ccc(OC)cc1)C(=O)N1c2ccccc2Sc2ccccc21 | 15.3% (inactive)
15 | COc1ccc(Oc2nc(Nc3ccc(N4CCOCC4)nc3)ncc2NC(=O)c2cc(OC)cc(OC)c2)cc1 | 77.8% (inactive)
16 | NC(=O)c1c(NC(=O)c2ccc(C(F)(F)F)cc2Cl)sc2c1CCC(=O)C2 | 1.16% (active)
17 | O=C(NCCOCCOCCOCCNC(=O)c1cc2c(o1)C(=O)c1ccccc1C2=O)NC12CC3CC(CC(C3)C1)C2 | 1.21% (active)
18 | COC(=O)c1ccc(CSc2nnc(-c3ccncc3)o2)cc1 | 109% (inactive)
19 | CCCc1nc2ccccn2c1Nc1ccc(C(=O)NO)cc1 | 92.7% (inactive)
20 | Fc1ccc(Nc2ccc3cc(OCCCN4CCOCC4)ccc3n2)cc1F | -6.89% (active)

Row | Compound | growth
21 | C=C1c2c(C)nn(-c3ccc(S(N)(=O)=O)cc3)c2N(C)C23CC1C1(C)c4c(C)nn(-c5ccc(S(N)(=O)=O)cc5)c4N(C)C(C)(CC12)C3 (centres undefined) | 13.6% (inactive)
22 | C=C1c2c(C)nn(-c3ccc(NC(C)=O)cc3)c2N(C)C23CC1C1(C)c4c(C)nn(-c5ccc(NC(C)=O)cc5)c4N(C)C(C)(CC12)C3 (centres undefined) | 31.1% (inactive)
23 | C[C@@H]1CC[C@@H]2[C@@H]1[C@H](OC(=O)c1ccc3ccccc3c1)[C@]1(C3CCCCC3)C[C@@H](OC(=O)CO)[C@@]2(C)O1 | 20.7% (inactive)
24 | CC(C)(C)c1ccc(C(=O)Nc2sc3c(c2C(N)=O)CCC(=O)C3)cc1 | 3.24% (active)
25 | N=c1ccn2c(n1)OC1C(O)C(CO)OC12 (centres undefined) | 34.4% (inactive)
26 | NC(=Nc1ccc(N)cc1)C(N)=Nc1ccc(N)cc1 | 113% (inactive)
27 | COc1ccc(/C=C(\C#N)n2nnc3cc(F)c(F)cc32)c(OC)c1OC | 64.5% (inactive)
28 | C=C1c2c(C)nn(-c3ccc(O)cc3)c2N(C)C23C[C@@H]1C1(C)c4c(C)nn(-c5ccc(O)cc5)c4N(C)C(C)(C[C@H]12)C3 (some centres undefined) | 17.5% (inactive)
29 | CSc1ccc(Cl)c(C(=O)Nc2sccc2C(N)=O)c1 | 118% (inactive)
30 | C=C1c2c(C)nn(-c3ccc(N)cc3)c2N(C)C23CC1C1(C)c4c(C)nn(-c5ccc(N)cc5)c4N(C)C(C)(CC12)C3 (centres undefined) | 61.7% (inactive)
31 | CC(=O)Nc1ccc2c(c1)Cc1c(F)cccc1-2 | 111% (inactive)
32 | C=C(C)[C@@H]1CC[C@]2(CNCCO)CC[C@]3(C)[C@H](CC[C@@H]4[C@@]5(C)CCC(N)[C@@](C)(CO)[C@@H]5CC[C@]43C)[C@@H]12 (some centres undefined) | -56.8% (active)
33 | Cc1cnc(Nc2ccc(OCCN3CCCC3)cc2)nc1NCc1ccco1 | 50.7% (inactive)
34 | Cc1cc(N(CCCNc2ccnc3cc(Cl)ccc23)Cc2ccccn2)nc(N2CCOCC2)n1 | 56% (inactive)
35 | C=C(CNCCc1ccc(O)cc1)[C@@H]1CC[C@]2(COC3CCCCO3)CC[C@]3(C)[C@H](CC[C@@H]4[C@@]5(C)CCC(N)C(C)(C)[C@@H]5CC[C@]43C)[C@@H]12 (some centres undefined) | -93.8% (active)
36 | Clc1ccc2c(NCCCN3CCN(c4nc(-n5ccnc5)nc5ccccc45)CC3)ccnc2c1 | -16.2% (active)
37 | Cn1c(NCCc2ccc(O)c(O)c2)nc2c1c(=O)n(Cc1ccc(Cl)cc1)c(=O)n2C | 101% (inactive)
38 | CCN(CC)N=Nc1nn(C(=O)Nc2ccc(Cc3ccccc3)cc2)c2ccc(Cl)cc12 | 61.8% (inactive)
39 | COC(=O)c1ccc2oc(NC(=O)c3ccc(N4CCOCC4)c([N+](=O)[O-])c3)nc2c1 | 95.6% (inactive)
